Results from PubChem BioAssay AID651812 (National Center for Advancing Translational Sciences (NCATS), 2012).
Hit rate of the full screen: of about 2,100 compounds, about 650 (31%) were called active. Inconclusive results (about 16%) are left out. The call rests on the fitted dose curve; in most records, active means well fitted inhibition curve with a large enough effect; inconclusive means small, poorly fitted or top-dose-only effect; inactive means flat fitted curve, though single readings scatter. The list shows a part of the results.

Test: qHTS for inhibitors of Vif-A3G interactions: Cherry picks; further: nearly all actives have a fitted effect of over 80% in size
Conditions: HeLa A3G-eYFP + Vif (tagged APOBEC3G with the HIV-1 protein that degrades it), 24 h; Potency: eYFP fluorescence increase; series mostly up to 36.9 µM
Excerpt: The recent discovery and characterization of host restriction factors, which provide a potent defense to invading retroviruses, has provided new targets for antiviral drug development. APOBEC3G (A3G) and APOBEC3F (A3F) are potent cytidine deaminases that block HIV-1 replication; HIV-1 expresses the Vif protein, which counteracts A3G and A3F by binding to them and inducing their proteasomal degradation. The Vif-A3G and Vif-A3F interactions provide two potential targets for development of small molecules which can interfere with the ability of Vif to degrade A3G or A3F. […] To identify inhibitors that can interfere with Vif mediated degradation of A3G and A3F, we have developed Hela cell lines that stably express A3G or A3F tagged with eYFP at the C-terminal end (A3G-eYFP or A3F-eYFP, respectively) and Vif. In the absence of an inhibitor, Vif induces degradation of A3G-eYFP and A3F-eYFP, and the cells are not fluorescent. In the presence of an inhibitor, it is expected that Vif will be unable to degrade A3G-eYFP and/or A3F-eYFP, resulting in an increase in yellow fluorescence. In this assay, Vif A3G was screened against the cherry picks ordered from the MLSMR. NIH Chemical Genomics Center [NCGC] NIH Molecular Libraries Probe Centers Network [MLPCN] MLPCN Grant: MH093245 Assay Submitter (PI): Vinay Pathak, National Cancer Institute
A3G-Vif cells were harvested from T225 flask and resuspended in phenol free OPTI-MEM medium with 5% FBS. Then 5 uL of 140,000 cells/mL resuspended cells was dispensed into each well of low base Aurora COC 1,536-well plates (black walled, clear bottom) using a Multidrop Combi dispenser. After overnight culture at 37 deg C with 5% CO2, a total of 23 nL of compounds at 5 selected concentrations from the NPC or positive control (2 mM stock of MG132) in DMSO was transferred to each well of the assay plate using a pintool (Kalypsys, San Diego, CA), and the plates were further incubated at 37 deg C with 5% CO2 for 24 hours. After that, the plates were measured on Acumen Explorer (TTP Lab Tech). The fluorescence was detected by 488 nm/Ex and […].
Potency means the concentration at half of the fitted maximal effect.

Potency, active:
Cc1cc(C)cc(NC(=O)Cn2cc(C(=O)C3CCCCC3)c3ccccc32)c1 20.6 µM
COCCN1C(=O)/C(=C/c2ccc(N3CCCC3)cc2C)SC1=S 2.59 µM
CCN(CC)c1ccc(/C=c2/sc3nnc(-c4ccccc4C)n3c2=O)cc1 25.9 µM
O=C(O)c1ccccc1N/N=C/c1c(Sc2nnnn2-c2ccccc2)nc2ccccn2c1=O 3.53 µM
COc1cc2nc(/C=C/c3ccc(N(C)C)cc3)sc2cc1SC 16.4 µM
CS(=O)(=O)N1N=C(c2ccccc2)CC1c1ccc2c(c1)OCO2 (stereo not drawn) 14 µM
Oc1ccccc1-c1nc(NCc2ccccc2)c2ccccc2n1 20.6 µM
N#CC(=Cc1ccccn1)c1nc(-c2ccc(Cl)cc2)cs1 6.27 µM
COc1ccc2[nH]c3c(c2c1)CCNC3c1ccc([N+](=O)[O-])o1 (stereo not drawn) 18.4 µM
CCCCN1C(=O)C2Cc3c([nH]c4ccccc34)CN2C1=S (stereo not drawn) 14 µM
CC(=O)/C(N=Nc1cc(C)ccc1O)=C(\C)O 16.4 µM
CC[n+]1ccccc1/C=C/c1ccc(N(C)C)cc1 18.4 µM
Cc1cc2cc(C#N)c(SCC(=O)Nc3nonc3C)nc2cc1C 14.6 µM
CCN(CC)c1ccc(/C=C/c2ccncc2)cc1 16.4 µM
CCCCOc1ccc(-c2cc(C(F)(F)F)c(C#N)c(SCC(=O)O)n2)cc1 18.4 µM
C1=Cc2ccccc2/C1=C\c1cc2c3c(c1)CCCN3CCC2 18.4 µM
CCN(CCCN(C)C)c1ccc(/C=C/c2ccnc3ccccc23)cc1 18.4 µM
CN(C)c1ccc(/C=C/c2ccnc3ccccc23)cc1 18.4 µM
CCN1/C(=C/C=C2/SC(=Nc3cccc4ncccc34)N(C)C2=O)Sc2ccccc21 16.4 µM
CC(C)(C)c1ccc(C(=O)C[n+]2cccc3cc(Cl)ccc32)cc1 20.6 µM
Cc1ccc(O)c(NC(=O)c2cc(-c3ccccc3O)no2)c1 20.6 µM
CCn1c(O)c(/C=N/N=C/c2ccc(OC)cc2)c2cc(C3=NNC(=O)CC3)ccc21 5.8 µM
CCOc1ccc(NC(=O)/C(C#N)=C/c2ccc(N3CCCC3)c(C)c2)cc1 6.51 µM
CCCN1C(=O)/C(=C/C=C2\N(CC)c3ccccc3C2(C)C)SC1=S 3.96 µM
CCN(CC)c1ccc(/C=C/c2ccnc3ccccc23)cc1 23.1 µM
COc1ccccc1NS(=O)(=O)c1cc([N+](=O)[O-])ccc1N/N=C/c1sc(N2CCOCC2)nc1-c1ccccc1 2.06 µM
O=C(NC1CC1)c1cccc2c1C(=O)c1ccc(N3CCC(Cc4ccccc4)CC3)cc1S2(=O)=O 23.1 µM
CN(C)c1ccc(C=C2SC(=S)NC2=O)cc1 11.2 µM
Nc1c(C(=O)c2ccccc2)sc2nsc(SCCN3CCOCC3)c12 16.4 µM
COc1ccc(-c2cc(-c3cccs3)nc3sc(C#N)c(N)c23)cc1 16.4 µM
CC(NC(=O)c1ccc(Nc2nc3ccccc3n3nnnc23)cc1)c1ccccc1 (stereo not drawn) 18.4 µM
COC(=O)C1C2CC3c4[nH]c5cc(OC)ccc5c4CCN3CC2CC(OC(=O)CC(C)=O)C1OC (stereo not drawn) 18.4 µM
CCn1nc(-c2ccccc2)c2nc3ccccc3nc21 16.4 µM

Potency, inactive:
COc1cc(S(=O)(=O)Nc2ccccc2N2CCCCC2)ccc1NC(C)=O
C[C@]1(O)CC(=O)C=C[C@H]1Nc1ccccc1
CC12CC3CC(C)(C1)CC(C(=O)NC(=S)N1CCOCC1)(C3)C2
CCOC(=O)N1CCN(C(=O)c2[nH]c(C(F)(F)F)nc2-c2ccccc2)CC1
CCCCN1C(=O)/C(=C/C=C2/CC(C)(C)CN2C)SC1=S
Cc1cccc(CSc2cccc3cccnc23)c1
CC(C)N1CCc2c(sc(NC(=O)c3cc4cc([N+](=O)[O-])ccc4s3)c2C(N)=O)C1
Cc1c(Cl)cccc1NC(=O)c1oc2ccc(S(=O)(=O)N3CCC4(CC3)OCCO4)cc2c1C
O=C(Nc1nc2c(F)cccc2s1)c1ccc([N+](=O)[O-])o1
Cc1ccc(NC(=O)c2ccc([N+](=O)[O-])s2)cc1S(=O)(=O)N1CCOCC1
COc1ccc(N(C)S(=O)(=O)c2cccc3cccnc23)c(OC)c1
CC1(C)Cc2nc3sc4c(SCC(=O)NCc5ccco5)ncnc4c3cc2CO1
COc1cc(C2Nc3ccc4ncccc4c3C3=C2C(=O)CCC3)ccc1O (stereo not drawn)
CCN(CC)C(=O)Cn1c(=O)n(-c2ccccc2)c(=O)c2c3c(sc21)CCC3
Cc1cccc(N2CCN(C(=O)c3cccc(N4CCCC4=O)c3)C(C)C2)c1 (stereo not drawn)
CCC(C)Sc1cccc(-c2nc3cc(C)ccn3c2NC2CCCCC2)c1 (stereo not drawn)
Cc1noc(C)c1CSc1nc2ccccc2c(=O)n1-c1ccccc1
CCOC(=O)CSc1nc2c(c(=O)[nH]1)C(C)(CC)Cc1ccccc1-2 (stereo not drawn)
CCOc1ncccc1C(=O)OCc1ccc(C(=O)OC)cc1
COc1ccc(S(=O)(=O)Nc2cc(Sc3ncn[nH]3)c(O)c3ccccc23)cc1
CC(C)Cn1c(N)c(C(=O)COC(=O)c2ccc([N+](=O)[O-])o2)c(=O)n(C)c1=O
COc1ccc(NC(=O)C2Cc3c(-c4cccc(C(C)=O)c4)ccnc3O2)cc1 (stereo not drawn)
Cc1noc(C)c1COc1ccc(C(=O)NNC(=O)c2ccccc2)cc1
COc1ccccc1N1CCN(c2ncnc3c2oc2ccccc23)CC1
Cc1cc(N2CCN(C)CC2)ccc1NC(=O)c1c2c(nc3ccccc13)CCN(Cc1ccccc1)C2
CC(/C=N/NC(=O)c1cc(-c2ccc3ccccc3c2)n[nH]1)=C\c1ccco1
COc1ccc(/C=N/NC(=O)c2cccnc2)cc1CSc1ccccn1
CNCC(O)Cn1c2c(c3ccccc31)CCCC2 (stereo not drawn)
CCOC(=O)c1c(CN(CC)CC)n(-c2ccccc2)c2ccc(O)cc12
O=C(OC12CC3CC(CC(C3)C1)C2)c1ccc(NCc2cc(O)ccc2O)cc1
COc1c(-c2ccc(O)c(O)c2)oc2cc(O)cc(O)c2c1=O
O=C(COc1ccccc1-c1ccccc1)NN=C1CCCC1
C[C@H](O)[C@@H]1CN2CCc3c([nH]c4ccccc34)[C@@H]2C[C@@H]1N(C)C(=O)c1ccco1
CC1CCCCC1NC(=O)/C(C#N)=C/C=C/c1ccccc1[N+](=O)[O-] (stereo not drawn)
COCCCNc1nc2ccccc2nc1NS(=O)(=O)c1ccccc1
CN1C2=CC=CC=CC2=[N+](C)C12C([N+](=O)[O-])=CC(=[N+]([O-])[O-])C=C2[N+](=O)[O-] (stereo not drawn)
CC(CC(=O)Nc1ccc2c(c1)c(=O)n(C)n2-c1ccccc1F)c1ccccc1 (stereo not drawn)
COc1cccc(Cn2c3ccc(NC(=O)CCc4ccc(F)cc4)cc3c(=O)n2C)c1
Cc1cc2nc(-c3ccc(SCC(=O)Nc4ccc(S(=O)(=O)N5CCCC5)cc4)nc3)[nH]c2cc1C
COc1cc(/C=C2\C(=N)N3N=CSC3=NC2=O)cc(Br)c1OC(=O)c1ccco1
CCOC(=O)c1[nH]c(C)c(C(=O)Nc2ccc(C)cc2C)c1C
COc1ccc(OC)c(Nc2nc(-c3ccncc3)nc3ccccc23)c1
Cc1ccc2nc(NC(=O)CN(C)S(=O)(=O)c3cccc4nsnc34)sc2c1
CN(CC(=O)Nc1ccc(Cl)c(C(F)(F)F)c1)C(=O)c1ccc(S(=O)(=O)N2CCOCC2)cc1
Cc1cc(/C=N/NC(=O)c2cc3ccccc3o2)c(C)n1C
COc1ccccc1Nc1cc2cc(Br)ccc2c(=O)[nH]1
CCCOc1ccc(N)cc1N
Cc1cc(C)cc(NC(=S)NC(=O)C2CC2)c1
O=C(Nc1ccccc1OC(=O)c1ccccc1)c1ccccc1
Cc1ccc(NC(=O)CSc2n[nH]c(-c3ccccn3)n2)cc1
O=C1N/C(=N\N=C\c2ccco2)SC1Cc1ccccc1[N+](=O)[O-] (stereo not drawn)
O=C(c1cc([N+](=O)[O-])ccc1N1CCCCC1)N1CCc2ccccc21
O=C(Nc1cc(Cl)cc2c1-c1ccc(Cl)cc1C2O)C(Cl)Cl (stereo not drawn)
CC(=O)Nc1cccc(-c2ccnc3c2CC(C(=O)Nc2cccc(N(C)C)c2)O3)c1 (stereo not drawn)
COc1ccccc1/C=C/C=N/n1c(-c2ccc(C)cc2)n[nH]c1=S
O=C(N/N=C/c1ccc2c(c1)OCO2)c1cccc2ccccc12
Cc1ccc(CNC(=O)C2CC(c3cc(C(F)(F)F)cc(C(F)(F)F)c3)=NO2)o1 (stereo not drawn)
COc1ccccc1CCC(=O)Nc1ccc2c(c1)c(=O)n(C)n2-c1cccs1
O=C(NC(=S)N1CCN(c2ccccn2)CC1)c1ccccc1
CCOc1ccccc1Nc1nnc(-c2cc3cc(Cl)ccc3oc2=O)s1
COc1cc2cc(-c3ccc(OC)c(OC)c3C)nc(N)c2cc1OC
COc1cccc2sc(Nc3nc(-c4cc5ccccc5oc4=O)cs3)nc12
Cc1sc2ncn(CC(=O)NCc3ccccc3)c(=O)c2c1C
CN(C)c1ccc(/C=C/c2ccnc3ccccc23)cc1N
COc1cc(/C=N/Nc2ccc(Cl)nn2)cc(OC)c1O
